Drawing on the supplement of paper PMC12297408, this text covers gametocyte viability for 29 compounds.

For this assay, the system named is Plasmodium falciparum NF54/iGP1_RE9H ulg8 stage V gametocytes. As to the kind of experiment: gametocyte viability (luciferase signal relative to DMSO control) (% of DMSO control); higher = less gametocytocidal activity, active = 50 or less. Particulars: exposure time: 72 h. The procedure, abridged: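 NF54/iGP1_RE9Hulg8 stage V gametocytes (day 12; ~2.5% gametocytemia, 3% hematocrit) in medium with 0.5% Albumax II were added to 96-well plates of nanolitre-spotted compounds (10 mM DMSO stocks), giving 10 µM or 1 µM, one well each. Plates were incubated 72 h at 37 °C. Then 90 µl was mixed with 10 µl D-luciferin (30 mg/ml) and luminescence was read on an IVIS Lumina II. Viability is relative to the mean of plate DMSO vehicle controls.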

“And” between values parts separate entries of the source, which are not always exact repeats. Identical values can stand only once. Counter-ions that a name gives are not always drawn. Unmarked numbers belong to inactive results.

With `Cc1c(NC(=O)OC[C@@H]2COCCN2)cn2ncnc(Nc3ccc4c(cnn4Cc4cccc(F)c4)c3)c12`, the gametocyte viability (concentration: 1 µM) was 85.8 and the gametocyte viability (concentration: 10 µM) is 96.

As for `Cc1cc(Nc2nc(N[C@@H](C)c3ccc(F)cc3)c(C#N)cc2F)n[nH]1`, the gametocyte viability is 97.5 (concentration: 1 µM) and 99.6 (concentration: 10 µM).

As for `COc1cc2/c(=N/c3ccc(Br)cc3F)nc[nH]c2cc1OCC1CCN(C)CC1` [Vandetanib (Zactima)], the gametocyte viability reads like this: (concentration: 1 µM) 88.8; (concentration: 10 µM) 108.

In the case of `Cc1[nH]nc2ccc(-c3cncc(OC[C@@H](N)Cc4ccccc4)c3)cc12`, the gametocyte viability (concentration: 1 µM) is 101 and the gametocyte viability (concentration: 10 µM) was 104.

On to `CC[C@H](Nc1ncnc2[nH]cnc12)c1nc2cccc(F)c2c(=O)n1-c1ccccc1`, for which the gametocyte viability is, setting by setting: (concentration: 1 µM) 95.1; (concentration: 10 µM) 95.9.

In the case of `Oc1cccc(-c2nc(N3CCOCC3)c3oc4ncccc4c3n2)c1`, the gametocyte viability is, setting by setting: (concentration: 1 µM) 115; (concentration: 10 µM) 111.

Consider `C[C@@H](Oc1cc(-n2cnc3ccc(CN4CCN(C)CC4)cc32)sc1C(N)=O)c1ccccc1C(F)(F)F`, for which the gametocyte viability was 103 (concentration: 1 µM) and 81.6 (concentration: 10 µM).

For `COc1cc2nccc(Oc3ccc(NC(=O)C4(C(=O)Nc5ccc(F)cc5)CC4)cc3)c2cc1OC` [XL-184 free base (Cabozantinib)], the gametocyte viability reads like this: (concentration: 1 µM) 100; (concentration: 10 µM) 83.1.

Regarding `O=C(Nc1c[nH]nc1-c1nc2ccc(CN3CCOCC3)cc2[nH]1)NC1CC1`, the gametocyte viability runs as follows: (concentration: 1 µM) 131; (concentration: 10 µM) 113.

On to `Cc1cc2ncc(-c3ccccc3)nc2cc1C`, for which the gametocyte viability is, setting by setting: (concentration: 1 µM) 91.2; (concentration: 10 µM) 70.6.

As for `Fc1cc(-c2cccc3ncc(-c4cnn(C5CCNCC5)c4)nc23)cc(F)c1CN1CCOCC1`, the gametocyte viability (concentration: 1 µM) was 107 and the gametocyte viability (concentration: 10 µM) was 80.

On to `Nc1cc(C(F)(F)F)c(-c2cc(N3CCOCC3)nc(N3CCOCC3)n2)cn1`, for which the gametocyte viability is 107 (concentration: 1 µM) and 98.6 (concentration: 10 µM).

Take `COc1cc2c(N3CCN(C(=O)Nc4ccc(OC(C)C)cc4)CC3)ncnc2cc1OCCCN1CCCCC1` [Tandutinib (MLN518)]: the gametocyte viability is, setting by setting: (concentration: 1 µM) 98.8; (concentration: 10 µM) 91.8.

Regarding `c1cncc(CN2CCC(n3ncc4c(N5CCOCC5)nc(-c5ccc6[nH]ccc6c5)nc43)CC2)c1`, the gametocyte viability is 95.7 (concentration: 1 µM) and 103 (concentration: 10 µM).

As for `COc1cc2c(Oc3ccc(NC(=O)C4(C(=O)Nc5ccc(F)cc5)CC4)cc3F)ccnc2cc1OCCCN1CCOCC1`, the gametocyte viability by setting is: (concentration: 1 µM) 86.7; (concentration: 10 µM) 91.5.

As for `O=C(NOCC(O)CO)c1cc(Br)c(F)c(F)c1Nc1ccc(I)cc1F` (stereo not drawn), the gametocyte viability is, setting by setting: (concentration: 1 µM) 99.1; (concentration: 10 µM) 97.3.

As to `CCc1cccc(CC)c1NC(=O)N1Cc2[nH]nc(NC(=O)c3ccc(N4CCN(C)CC4)cc3)c2C1`, the gametocyte viability (concentration: 1 µM) was 109 and the gametocyte viability (concentration: 10 µM) is 68.7.

On to `NC1(c2ccc(-c3nc4ccn5c(=O)[nH]nc5c4cc3-c3ccccc3)cc2)CCC1` [MK-2206 dihydrochloride], for which the gametocyte viability runs as follows: (concentration: 1 µM) 97.5; (concentration: 10 µM) 63.9.

Take `Cc1ccc([N+](=O)[O-])cc1S(=O)(=O)N(C)/N=C/c1cnc2ccc(Br)cn12`: the gametocyte viability is 94.9 (concentration: 1 µM) and 101 (concentration: 10 µM).

Regarding `COc1ccc(S(=O)(=O)N(C(C)=O)c2ccccc2/C=C/c2cc[n+]([O-])cc2)cc1`, the gametocyte viability runs as follows: (concentration: 1 µM) 98; (concentration: 10 µM) 112.

Consider `O=c1c(-c2ccc(O)cc2)coc2cc(O)cc(O)c12` [Genistein], for which the gametocyte viability was 95.5 (concentration: 1 µM) and 83.9 (concentration: 10 µM).

As to `CN(C)CCCn1cc(C2=C(c3c[nH]c4ccccc34)C(=O)NC2=O)c2ccccc21`, the gametocyte viability is 92.7 (concentration: 1 µM) and 115 (concentration: 10 µM).

In the case of `Nc1nccc(Oc2ccc(NC(=O)c3c[nH]cc(-c4ccc(F)cc4)c3=O)cc2F)c1Cl`, the gametocyte viability reads like this: (concentration: 1 µM) 102; (concentration: 10 µM) 114.

In the case of `O=C1C(c2c(O)[nH]c3ccccc23)=Nc2ccccc21` [Indirubin], the gametocyte viability is, setting by setting: (concentration: 1 µM) 104 and 100; (concentration: 10 µM) 113 and 97.3.

Consider `Cc1ccc(Nc2nccc(N(C)c3ccc4c(C)n(C)nc4c3)n2)cc1S(N)(=O)=O` [Pazopanib HCl], for which the gametocyte viability was 98 (concentration: 1 µM) and 109 (concentration: 10 µM).

Regarding `Nc1ncnc2c1c(-c1cnc3[nH]ccc3c1)nn2C1CCCC1`, the gametocyte viability (concentration: 1 µM) was 101 and the gametocyte viability (concentration: 10 µM) is 116.

Turning to `O=C1Nc2ccc(I)cc2/C1=C/c1cc(Br)c(O)c(Br)c1`, the gametocyte viability reads like this: (concentration: 1 µM) 92.1; (concentration: 10 µM) 90.5.

Regarding `Cc1ccc(NC(=O)c2cccc(N(C)C)c2)cc1NC(=O)c1ccc(O)cc1`, the gametocyte viability (concentration: 1 µM) was 95.9 and the gametocyte viability (concentration: 10 µM) is 95.6.

As to `CC(=O)Nc1nc(C)c(-c2ccc(Cl)c(S(=O)(=O)NCCO)c2)s1`, the gametocyte viability is 81.5 (concentration: 1 µM) and 13.6 (active) (concentration: 10 µM).
